Several values for one entry are separate records, joined by “and”; a condition that tells them apart may be missing. Equal entries are not always repeated. In all, about 5,500 compounds went through this assay and about 2,000 (36%) were called active. Not shown: some 18% with an inconclusive outcome. Cut-off read from the data, not from the text of the source: active = normalized growth mostly below about 0.91 (no sharp cut-off); inconclusive = no clear call, values can overlap the other calls; inactive = mostly above about 0.92. This is one part of the list.
Experiment: chemical genetic growth profiling, strain panel (AID 1159580);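 note: tested at 20 µM; growth read once vehicle control cultures reached saturation at 30 °C; 1 = growth at the plate median or of vehicle wells; lower values mean less growth of the strain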
Conditions: S. cerevisiae deletion strains, growth OD

Measured: normalized growth

CCCCC1=NC2(CCCC2)C(=O)N1Cc1ccc(-c2ccccc2-c2nn[nH]n2)cc1
inactive: locus YAL013W, strain DEP1, active compounds read low 0.984 | locus YAL021C, strain ccr4, active compounds read low 1.01 | locus YAL026C, strain drs2, active compounds read low 1.01 | locus YAL030W, strain snc1, active compounds read low 1.02 | locus YBL061C, strain skt5, active compounds read low 1.02 | locus YBR009C, strain hhf1, active compounds read low 1.01 | locus YBR021W, strain FUR4, active compounds read low 0.985 | locus YBR023C, strain chs3, active compounds read low 1.01 | locus YBR171W, strain sec66, active compounds read low 1.02 | locus YBR229C, strain ROT2, active compounds read low 0.938 | locus YBR231C, strain swc5, active compounds read low 1.03 | locus YBR279W, strain paf1, active compounds read low 1.01 | locus YCL011C, strain gbp2, active compounds read low 1.03 | locus YCL016C, strain dcc1, active compounds read low 1.01 | locus YCL029C, strain bik1, active compounds read low 0.993 | locus YCL069W, strain vba3, active compounds read low 1.02 | locus YCR088W, strain abp1, active compounds read low 1.02 | locus YDL005C, strain med2, active compounds read low 1.03 | locus YDL035C, strain GPR1, active compounds read low 0.974 | locus YDL040C, strain nat1, active compounds read low 1.02 | locus YDL074C, strain BRE1, active compounds read low 1 | locus YDL101C, strain DUN1, active compounds read low 0.99 | locus YDL134C, strain PPH21, active compounds read low 0.988 | locus YDL185W, strain tfp1, active compounds read low 0.987 | locus YDL192W, strain arf1, active compounds read low 0.985 | locus YDR001C, strain nth1, active compounds read low 1 | locus YDR069C, strain doa4, active compounds read low 1.02 | locus YDR101C, strain arx1, active compounds read low 0.998 | locus YDR137W, strain rgp1, active compounds read low 1.01 | locus YDR150W, strain NUM1, active compounds read low 0.97 | locus YDR159W, strain sac3, active compounds read low 1.02 | locus YDR162C, strain NBP2, active compounds read low 0.982 | locus YDR195W, strain ref2 1.02 | locus YDR297W, strain sur2, active compounds read low 1.02 | locus YDR318W, strain mcm21, active compounds read low 1 | locus YDR334W, strain swr1, active compounds read low 1.02 | locus YDR335W, strain msn5, active compounds read low 1 | locus YDR388W, active compounds read low 0.999 | locus YDR392W, strain spt3, active compounds read low 1.01 | locus YDR502C, strain sam2, active compounds read low 0.982 | locus YEL003W, strain gim4, active compounds read low 1.01 | locus YEL037C, strain rad23, active compounds read low 1.02 | locus YEL061C, strain CIN8 (second series), active compounds read low 1.03 | locus YEL061C, strain CIN8, active compounds read low 0.979 | locus YER015W, strain faa2, active compounds read low 1.02 | locus YER016W, strain bim1, active compounds read low 1.01 | locus YER110C, active compounds read low 0.977 | locus YER111C, strain swi4, active compounds read low 1 | locus YER155C, strain BEM2 (second series), active compounds read low 1.05 | locus YER155C, strain BEM2, active compounds read low 1.01 | locus YER167W, strain BCK2, active compounds read low 0.976 | locus YFR010W, strain ubp6, active compounds read low 1.02 | locus YGL078C, strain dbp3, active compounds read low 0.969 | locus YGL086W, strain mad1, active compounds read low 0.988 | locus YGL167C, strain pmr1, active compounds read low 1.02 | locus YGL173C, strain kem1, active compounds read low 1.02 | locus YGL227W, strain vid30, active compounds read low 1.01 | locus YGL240W, strain doc1, active compounds read low 0.993 | locus YGL248W, strain PDE1, active compounds read low 0.979 | locus YGL253W, strain hxk2, active compounds read low 1.01 | locus YGR078C, strain PAC10, active compounds read low 1.02 | locus YGR135W, strain pre9, active compounds read low 1.02 | locus YGR229C, strain SMI1, active compounds read low 1.01 | locus YGR252W, strain gcn5, active compounds read low 0.931 | locus YHR013C, strain ard1, active compounds read low 1.01 | locus YHR027C, strain rpn1, active compounds read low 1.01 | locus YHR030C, strain SLT2, active compounds read low 0.994 and 0.967 | locus YHR079C, strain IRE1 (second series), active compounds read low 0.989 | locus YHR079C, strain IRE1, active compounds read low 0.973 | locus YHR094C, strain hxt1, active compounds read low 0.992 | locus YHR129C, strain ARP1, active compounds read low 1 | locus YHR142W, strain chs7, active compounds read low 1.01 | locus YHR200W, strain rpn10, active compounds read low 0.99 | locus YIL066C, strain RNR3, active compounds read low 0.974 | locus YIL073C, strain SPO22, active compounds read low 1.01 | locus YIL125W, strain kgd1, active compounds read low 0.966 | locus YIR030C, strain dcg1, active compounds read low 0.978 | locus YJL092W, strain hpr5, active compounds read low 1.01 | locus YJL095W, strain BCK1 (second series), active compounds read low 1.02 | locus YJL095W, strain BCK1, active compounds read low 1.06 and 1.01 | locus YJL115W, strain asf1, active compounds read low 0.999 | locus YJL129C, strain trk1, active compounds read low 1.01 | locus YJL134W, strain LCB3, active compounds read low 0.98 | locus YJL154C, strain vps35, active compounds read low 1.01 | locus YJL164C, strain tpk1, active compounds read low 0.997 | locus YJL166W, strain qcr8, active compounds read low 1.03 | locus YJL168C, strain set2, active compounds read low 0.993 | locus YJL187C, strain SWE1 (second series), active compounds read low 1.01 | locus YJR043C, strain POL32, active compounds read low 1.02 | locus YJR066W, strain TOR1, active compounds read low 0.953 | locus YJR075W, strain HOC1, active compounds read low 1.01

Source: PubChem BioAssay AID1159580 (chemical genetic matrix, 2015)
